High-throughput results: PubChem, Broad Institute
T cruzi growth-1 = blocks T. cruzi growth in NIH3T3 culture | T. cruzi beta-gal in NIH3T3, GalScreen luminescence, 90 h | inhibition, % at 8.34 µM | 77,000 compounds, 5.9% hits | AID 624255;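 active means mean inhibition above about 93%, with at least 55% of replicates each passing it, limit read from the data, passing the limit was not always enough; inconclusive means only one of those two conditions holds; inactive means neither condition holds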
C diff HTS = inhibitors of Clostridium difficile growth. Clostridium difficile clinical isolate growth, OD600, 24 h; stronger effect = lower value. growth activity, negative = inhibition, % at 16 µg/mL (by protocol). 86,000 compounds, 0.25% hits;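 active means mean growth activity at or below -80% and every replicate also at or below -80%; inconclusive means mean at or below -80% but some replicate above -80%; inactive means mean growth activity above -80%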;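 further: 0% = DMSO wells and -100% = levofloxacin 16 µg/mL wells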
Pf Dd2 inh = P. falciparum Dd2 growth inhibition. activity change, % at 10 µM. 94,000 compounds, 2.3% hits. SYBR Green, 72 h; stronger effect = lower value. AID 1159554; in the data active means activity change below about -80%; inconclusive means no clear call, values can overlap the other calls
T cruzi growth-2 = blocks T. cruzi growth in NIH3T3 host cells; shares compounds with T cruzi growth-1; 5,600 compounds, 72% hits; inhibition, % at 8.35 µM; T. cruzi beta-gal in NIH3T3, GalScreen luminescence, 90 h;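 active means mean replicate inhibition above about 95% and at least 55% of replicates individually reaching it, limit read from the data; inconclusive means only one of the two criteria is met; inactive means neither criterion is met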
T cruzi growth-3 = inhibitors of T. cruzi proliferation. shares compounds with T cruzi growth-1. T. cruzi beta-gal in NIH3T3, GalScreen luminescence, 90 h. inhibition, % at 2.09 µM. 5,600 compounds, 21% hits. AID 651740;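 active means mean inhibition above about 95%, with at least 55% of replicates also reaching it, limit read from the data; inconclusive means meets just one of the two conditions; inactive means meets neither condition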;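 further: plate controls were neutral control median for no effect and positive control median for full effect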
NIH3T3 tox = kills mouse NIH/3T3 fibroblasts. cytotoxicity (signal decrease), % at 8.35 µM. shares compounds with T cruzi growth-1. 5,600 compounds, 14% hits. AID 651742. NIH/3T3 viability, CellTiter-Glo ATP luminescence, 90 h;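 active means mean signal decrease across replicates above about 35% based on untreated-well scatter, with enough replicates individually passing, limit read from the data; inconclusive means no rule stated though some were filed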;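 further: 0% = median of neutral control wells and 100% = median of positive control wells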
3T3 cytotox 2 = kills mouse NIH/3T3 fibroblasts | shares compounds with T cruzi growth-1 | NIH/3T3 viability, CellTiter-Glo ATP luminescence, 90 h | inhibition, % at 24.9 µM | 5,600 compounds, 56% hits;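 active means mean loss of cell viability signal at or above a set limit, and enough replicates individually reaching it; inconclusive means meets only the mean limit or only the replicate share; inactive means meets neither condition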;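 further: 0% = median of neutral control wells and 100% = median of positive control wells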
Numbers without * were called inactive; ? = inconclusive; nt = not tested or not shown; ! = not confirmed by another sample. The list is not random: actives were taken first. Their share in the collection is about 6.7%.

SMILES	T cruzi growth-1	C diff HTS	Pf Dd2 inh	T cruzi growth-2	T cruzi growth-3	NIH3T3 tox	3T3 cytotox 2
O=C(C[C@H]1CC[C@H]2[C@@H](COC[C@H](O)CN2CCC(F)(F)F)O1)NCc1ccc(Oc2ccccc2)cc1	108*	20	nt	104*	26	10	17
C[C@H](CO)N1C[C@H](C)[C@@H](CN(C)S(=O)(=O)c2ccccc2)Oc2ccc(NS(C)(=O)=O)cc2CC1=O	24	8	18	nt	nt	nt	nt
C[C@H]1CN([C@@H](C)CO)C(=O)c2cc(NS(=O)(=O)c3ccc(Cl)cc3)ccc2O[C@H]1CN(C)Cc1ccc(-c2ccccc2)cc1	31	10	10	nt	nt	nt	nt
C[C@H]1CN([C@@H](C)CO)C(=O)CCCn2cc(nn2)CO[C@@H]1CN(C)C(=O)Cc1ccccc1	131*!	1	9	17	34	10	3
O=C(C[C@H]1CC[C@@H](NC(=O)NC2CCCCC2)[C@@H](CO)O1)NCc1ccccc1	13	-3	-15	nt	nt	nt	nt
O=C(C[C@H]1CC[C@@H]2[C@H](COC[C@H](O)CN2C(=O)Nc2ccc(Cl)c(Cl)c2)O1)NCc1ccc(Cl)c(Cl)c1	106*	nt	-8	96*	73	23	104*
CCCc1cn(CC[C@H]2CC[C@@H](NC(=O)Nc3ccc4c(c3)OCO4)[C@H](CO)O2)nn1	-26	-3	-25	nt	nt	nt	nt
C[C@@H]1CCCCO[C@@H](CN(C)Cc2ccccc2)[C@@H](C)CN([C@@H](C)CO)C(=O)c2cc(NC(=O)Nc3ccc(F)cc3)ccc2O1	76	19	-10	nt	nt	nt	nt
COc1ccc(S(=O)(=O)N2CC[C@@H]3[C@H]2c2cc(-c4cccc(C#N)c4)ccc2N[C@@H]3CO)cc1	36	-2	5	nt	nt	nt	nt
O=C(C[C@H]1CC[C@H](NS(=O)(=O)c2cccc(F)c2)[C@@H](CO)O1)N1CCCCC1	3	1	24	nt	nt	nt	nt
O=S(=O)(Cc1ccccc1)N1CCCCN2[C@@H](CO)[C@@H](c3ccc(-c4ccccc4)cc3)[C@@H]2C1	99*	23	-65	103*	76	30	107*
C[C@H](CO)N1C[C@H](C)[C@@H](CN(C)Cc2ccc(C(=O)Nc3ccccc3N)cc2)Oc2ccc(NS(C)(=O)=O)cc2CC1=O	62	-2	-18	nt	nt	nt	nt
C[C@H](CO)N1C[C@H](C)[C@H](CN(C)C(=O)Nc2ccc(C(F)(F)F)cc2)OCCCC[C@H](C)Oc2ccc(NC(=O)Nc3ccc4c(c3)OCO4)cc2C1=O	111*	0	65	100*	109*	6	12
CCCNC(=O)C[C@@H]1CC[C@@H]2[C@H](COc3ccc(NC(=O)c4cccc(C(F)(F)F)c4)cc3C(=O)N2C)O1	-10	2	-25	nt	nt	nt	nt
COc1ccc(-c2ccc([C@@H]3[C@@H](C#N)N(C(=O)C4CCCC4)[C@H]3CO)cc2)cc1	42	8	-21	nt	nt	nt	nt
CC(C)CC#Cc1cnc2c(c1)C(=O)N([C@H](C)CO)C[C@H](C)[C@H](CN(C)C(=O)CN1CCOCC1)O2	11	2	20	nt	nt	nt	nt
COc1ccc(NC(=O)N(C)C[C@@H]2Oc3c(NC(=O)Nc4ccc5c(c4)OCO5)cccc3C(=O)N([C@H](C)CO)C[C@@H]2C)cc1	17	2	-28	nt	nt	nt	nt
CCC(=O)N(C)C[C@H]1Oc2cc(C#CCN(C)C)ccc2S(=O)(=O)N([C@@H](C)CO)C[C@@H]1C	102*	-1	-2	104*	?	26	19
C/C=C/c1cnc2c(c1)C(=O)N([C@@H](C)CO)C[C@@H](C)[C@@H](CN(C)S(=O)(=O)c1cn(C)cn1)O2	nt	0	14	nt	nt	nt	nt
Cc1ccc(S(=O)(=O)N(C)C[C@H]2OCCCC[C@@H](C)Oc3ccc(NS(=O)(=O)c4ccccc4)cc3C(=O)N([C@@H](C)CO)C[C@@H]2C)cc1	?	8	-46	105*	61	6	32*
C[C@H]1CN([C@@H](C)CO)S(=O)(=O)c2ccc(-c3ccccc3)cc2O[C@@H]1CN(C)C	nt	-3	22	nt	nt	nt	nt
CC(C)CC#Cc1ccc2c(c1)O[C@H](CN(C)C(=O)Nc1ccccc1)[C@H](C)CN([C@@H](C)CO)S2(=O)=O	107*	-1	-33	108*	?	21	81*
COc1ccc(S(=O)(=O)N(C)C[C@H]2OCCCC[C@@H](C)Oc3ccc(NS(=O)(=O)c4ccccc4)cc3C(=O)N([C@@H](C)CO)C[C@@H]2C)cc1	89	-2	nt	nt	nt	nt	nt
C[C@@H]1CN([C@H](C)CO)C(=O)c2c(c3ccccc3n2C)-c2ccccc2CO[C@H]1CN(C)C(=O)c1cc(Cl)cc(Cl)c1	nt	78	-31	nt	nt	nt	nt
C[C@@H]1CN([C@@H](C)CO)C(=O)c2cc(C#C[C@@H](C)O)cnc2O[C@@H]1CN(C)C(=O)Nc1ccc(F)cc1	7	-2	33	nt	nt	nt	nt
SMILES	T cruzi growth-1	C diff HTS	Pf Dd2 inh	T cruzi growth-2	T cruzi growth-3	NIH3T3 tox	3T3 cytotox 2
O=C(c1ccc(F)cc1)N1CC(=O)N2[C@H](C1)[C@H](c1ccc(C#Cc3ccc(F)cc3)cc1)[C@@H]2CO	nt	-1	-13	nt	nt	nt	nt
Cn1cnc(S(=O)(=O)N2CC[C@@H]3[C@H]2c2cc(-c4cccc(F)c4)ccc2N[C@@H]3CO)c1	?	-13	18	101*	42	3	4
Cc1noc(C)c1NC(=O)Nc1ccc2c(c1)C(=O)N(C)[C@@H]1CC[C@H](CC(=O)N[C@@H]3CCN(Cc4ccccc4)C3)O[C@@H]1CO2	27	-9	-21	nt	nt	nt	nt
C[C@H](CO)N1C[C@H](C)[C@H](CN(C)Cc2cccc(F)c2)Oc2cc(-c3ccc(F)cc3)ccc2S1(=O)=O	91	23	-1	nt	nt	nt	nt
C[C@H](CO)N1C[C@H](C)[C@@H](CN(C)Cc2ccc(Oc3ccccc3)cc2)Oc2c(NC(=O)c3ccc(-c4nccs4)cc3)cccc2C1=O	?	nt	-64	100*	112*	-8	-11
C[C@@H]1CN([C@H](C)CO)C(=O)c2cc(NC(=O)NC3CCCCC3)ccc2O[C@@H]1CN(C)Cc1ccc2c(c1)OCO2	22	-5	-30	nt	nt	nt	nt
COc1cccc(C(=O)Nc2ccc3c(c2)OC[C@H](C)N(CCc2ccccc2)C[C@@H](C)[C@H](OC)CN(C)C3=O)c1	108*	nt	-25	101*	71	8	10
C[C@H](CO)N1C[C@H](C)[C@H](CN(C)Cc2cccnc2)Oc2ncc(C#CCc3ccccc3)cc2C1=O	71	-6	-56	nt	nt	nt	nt
COc1ccc(CN(C)C[C@H]2OCCCC[C@H](C)Oc3ccc(NC(=O)Nc4ccc(OC)cc4)cc3C(=O)N([C@@H](C)CO)C[C@H]2C)cc1	2	nt	20	nt	nt	nt	nt
Cc1ccc(S(=O)(=O)Nc2ccc3c(c2)C(=O)N([C@@H](C)CO)C[C@H](C)[C@H](CN(C)S(=O)(=O)c2ccccc2)OCCCC[C@H](C)O3)cc1	111*	-14	-75	106*	79	9	8
